# A number with no mark means an inactive call.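 The calls were made as follows: active = log2 fold change beyond 2 SD from the library mean after excluding viability outliers; inactive = within 2 SD.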
# Molecular target: PARP1 L713F-nLuc biosensor (HCT116) (UniProt P09874)
# Assay: PARP1 L713F-nLuc/akaLuc ratio relative to DMSO control (biosensor stabilization) (fold change); higher = more PARP1 biosensor stabilization (target engagement / stabilizer), active = hit call of the paper
# Conditions: 24 h
# [1] = stock concentration (mM; final µM = stock mM x 1): 2
# [2] = stock concentration (mM; final µM = stock mM x 1): 9
# Sequence of PARP1 L713F-nLuc biosensor (HCT116) (P09874 whole entry L713F, looked up): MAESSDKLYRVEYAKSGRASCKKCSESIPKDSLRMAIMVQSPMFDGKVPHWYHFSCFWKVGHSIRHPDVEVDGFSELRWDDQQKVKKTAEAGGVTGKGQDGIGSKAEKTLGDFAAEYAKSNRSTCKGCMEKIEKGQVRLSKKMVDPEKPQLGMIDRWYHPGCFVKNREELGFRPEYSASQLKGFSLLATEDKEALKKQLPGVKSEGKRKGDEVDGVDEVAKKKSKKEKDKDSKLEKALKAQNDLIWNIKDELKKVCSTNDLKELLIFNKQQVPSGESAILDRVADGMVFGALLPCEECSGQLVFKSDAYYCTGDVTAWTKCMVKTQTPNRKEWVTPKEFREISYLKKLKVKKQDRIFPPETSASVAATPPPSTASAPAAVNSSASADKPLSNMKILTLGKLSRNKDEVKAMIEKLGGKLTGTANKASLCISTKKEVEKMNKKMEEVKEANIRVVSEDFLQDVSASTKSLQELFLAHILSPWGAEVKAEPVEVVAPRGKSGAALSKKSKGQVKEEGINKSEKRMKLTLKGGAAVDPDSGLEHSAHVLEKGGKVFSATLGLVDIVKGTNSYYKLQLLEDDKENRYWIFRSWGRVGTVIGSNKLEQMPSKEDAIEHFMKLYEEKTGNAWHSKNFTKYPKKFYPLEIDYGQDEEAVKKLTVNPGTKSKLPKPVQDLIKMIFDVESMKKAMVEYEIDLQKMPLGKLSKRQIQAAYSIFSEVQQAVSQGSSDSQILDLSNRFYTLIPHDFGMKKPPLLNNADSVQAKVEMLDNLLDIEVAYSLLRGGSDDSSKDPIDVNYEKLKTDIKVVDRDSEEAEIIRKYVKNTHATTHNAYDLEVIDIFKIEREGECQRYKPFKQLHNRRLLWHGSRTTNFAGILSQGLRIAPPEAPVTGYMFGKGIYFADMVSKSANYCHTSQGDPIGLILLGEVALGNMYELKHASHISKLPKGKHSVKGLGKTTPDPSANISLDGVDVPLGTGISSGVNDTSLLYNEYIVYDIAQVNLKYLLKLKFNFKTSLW
SMILES,PARP1 L713F-nLuc/akaLuc ratio [1],PARP1 L713F-nLuc/akaLuc ratio [2]
Cc1nn(C)c(COc2ccc(N3CCN(S(=O)(=O)N(C)C)CC3)cc2)c1-c1cccc2c(CCCOc3cccc4ccccc34)c(C(=O)O)n(CCN3CCOCC3)c12,1.04,–
CCc1c(N(CC)C2CCOCC2)cc2oc(C3CCN(C(C)C)CC3)cc2c1C(=O)NCc1c(C)cc(C)[nH]c1=O,0.847,–
N[C@@H]1[C@@H](O)[C@H](O[C@@H]2O[C@H](CO)[C@@H](O)[C@H](O)[C@H]2N)[C@@H](CO)O[C@H]1O [Chitosan oligosaccharide],–,0.65
Cn1cc(-c2cnn3c(N)c(Br)c([C@@H]4CCCNC4)nc23)cn1,2.66,–
CCn1cc(C(=O)O)c(=O)c2cc(F)c(N3CCNCC3)nc21 [Enoxacin (hydrate)],–,0.596
CC(C)Cn1cnc2c(N)nc3ccccc3c21 [Imiquimod],1.02,–
CCC(C)n1ncn(-c2ccc(N3CCN(c4ccc(OCC5COC(Cn6cncn6)(c6ccc(Cl)cc6Cl)O5)cc4)CC3)cc2)c1=O (stereo unspecified) [Itraconazole],0.872,–
CNC(=O)c1ccc(-c2cnc3ncc(Cc4ccc5ncccc5c4)n3n2)cc1F,0.95,–
CCN(c1cc(-c2ccc(CN3CCOCC3)cc2)cc(C(=O)NCc2c(C)cc(C)[nH]c2=O)c1C)C1CCOCC1 [Tazemetostat (EPZ-6438)],1.21,–
COc1cc2/c(=N/c3ccc(Br)cc3F)nc[nH]c2cc1OCC1CCN(C)CC1 [Vandetanib (ZD6474)],0.748,–
Cc1cc(C)c(CNC(=O)c2cc(-c3ccc(CN4CCOCC4)cc3)cc3c2cnn3C2CCCC2)c(=O)[nH]1,1.45,–
